# Experimental data as given in the supplement of paper PMC10338343.
# ± gives the standard deviation.
# What was measured:
# [1] = tested on: MILI (PIWIL2) piRISC loaded with L1MC piRNA (26 nt); test: pre-steady-state target cleavage rate (min^-1); guide: L1MC piRNA 5'p-UAACUAAAUACUAUGCAAGCUGUAGG; higher = faster piRNA-guided slicing of the target;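 further: 1 nM active piRISC with 0.1 nM target library at 33 °C single turnover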
# Outline: (§1)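 For Cleave-'n-Seq, a transcribed, DNA-blocked target RNA library […] met 1 nM active affinity-purified piRISC with one synthetic guide at 33 °C for 0–8 or 0–960 min in HEPES–potassium acetate buffer, with or without 500 nM GTSF1 partner protein. Uncleaved targets were sequenced and normalised to depth and weakly complementary targets, with three trials pooled and k3 capped at 0.0001 min^-1. A burst-and-steady-state fit supplied the pre-steady-state cleavage rate.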
# [2] = tested on: EfPiwi piRISC loaded with L1MC piRNA (26 nt); test: pre-steady-state target cleavage rate (min^-1); auxiliary factor: 500 nM Ephydatia muelleri Gtsf1; guide: L1MC piRNA 5'p-UAACUAAAUACUAUGCAAGCUGUAGG; MIWI and MILI are mouse PIWI proteins and EfPiwi is from a freshwater sponge; tags in brackets are library labels; higher = faster piRNA-guided slicing of the target
# Outline: as §1
# [3] = auxiliary factor: 500 nM mouse GTSF1
# [4] = auxiliary factor: none (no GTSF1)
Sequence,"pre-steady-state target cleavage rate [1, 3]","pre-steady-state target cleavage rate [1, 4]",pre-steady-state target cleavage rate [2]
UCCUGCUAGAGCUUGGAUAGUAUUUAGUUA,0.178 ± 0.014,0.0074 ± 0.0021,0.00499 ± 0.0016
UCCUGGUAGUCCUUGCAUAGUAUUUAGUUA,0.126 ± 0.018,0.00932 ± 0.003,0.00556 ± 0.0026
UCCUGGUACAGCUUGCAUAGUAUCUAGUUA,0.156 ± 0.029,0.00431 ± 0.0025,0.004 ± 0.0021
UCCUGGUAGCAGCUUGCAUAGUAUUUAGUUA,0.286 ± 0.019,0.0162 ± 0.0048,0.0746 ± 0.02
UCCUGGAAGAGCAUGCAUAGUAUUUAGUUA,0.196 ± 0.015,0.00911 ± 0.0029,0.0132 ± 0.004
UCCUCCUAGAGCUAGCAUAGUAUUUAGUUA,0.218 ± 0.015,0.00391 ± 0.0022,0.0136 ± 0.0043
UCCUGGAUGUCUUUGCAUAGUAUUUAGUUA,0.119 ± 0.015,0.0125 ± 0.0027,0.00871 ± 0.0039
UCCUGGUACAGCUUGAAUAGUAUUUAGUUA,0.302 ± 0.055,0.00915 ± 0.0046,0.0053 ± 0.0028
UCCUGGAACAGCUUGCAUAGUAAAUAGUUA,0.153 ± 0.021,0.0034 ± 0.0027,0.00589 ± 0.0023
UCCUGGAUCAGGUUGCAUAGUAUUUAGUUA,0.182 ± 0.02,0.00807 ± 0.0024,0.0232 ± 0.0061
UCCUGGAUGUCCUUGCAUAGUAUUUAGAUA,0.118 ± 0.018,0.00265 ± 0.0023,0.00461 ± 0.0029
UCCUGGUAGAGCUUGCAUAGUAUAUAGUUA,0.207 ± 0.027,0.00638 ± 0.0021,0.0131 ± 0.0051
UCCUCCAACAGCUUGCAUAGUAUAUAGUUA,0.234 ± 0.027,0.0056 ± 0.0022,0.00628 ± 0.0027
UCCUGCUACAGCUACCAUAGUAUUUAGUUA,0.233 ± 0.032,0.0038 ± 0.0024,0.00308 ± 0.0021
UCCUGCUACAGGUUGCAAAGUAUUUAGUUA,0.143 ± 0.013,0.00965 ± 0.0025,0.0385 ± 0.0096
UCCUGGAUGUCGUUGCAUAGUAUUUAGUUA [g2:g18:cont:t1A],0.164 ± 0.013,0.0106 ± 0.0029,0.00621 ± 0.0026
UCCUGGAUGUGCUUGCAUAGUGUUUAGUUA,0.0653 ± 0.013,0.00396 ± 0.0032,0.0123 ± 0.0051
UCCUGGAACAGCUUCAUAGUAUUUAGUUA,0.252 ± 0.015,0.00361 ± 0.0026,0.0107 ± 0.0034
UCCUGGAUGUGCUUGCAUACUAUUUAGUUA,0.0281 ± 0.0064,0.00431 ± 0.0022,0.0112 ± 0.0036

Sequence,"pre-steady-state target cleavage rate [1, 3]","pre-steady-state target cleavage rate [1, 4]",pre-steady-state target cleavage rate [2]
UCCUCCUACAGCAUGCAUAGUAUUUAGUAA,0.231 ± 0.019,0.00366 ± 0.0021,0.00521 ± 0.0023
UCCUGGAACAGCUAGCAUAGUAUUUAGUUA,0.242 ± 0.019,0.00629 ± 0.0023,0.015 ± 0.0041
UCCUGGUACAGCUUGCAUAGUCUUUAGUUA,0.152 ± 0.025,0.00831 ± 0.003,0.00738 ± 0.0024
UCCUGGAUCAGCUUGCAUACUAUUUAGUUA,0.0716 ± 0.011,0.0037 ± 0.0021,0.0114 ± 0.0021
UCCUCCUAGAGCUUGGAUAGUAUUUAGUUA,0.217 ± 0.013,0.00594 ± 0.0019,0.0312 ± 0.0067
UCCUGGAUGUGCUUGCAUAGUAUUUAGUUG [g2:g20:cont:t1G],0.179 ± 0.022,0.00877 ± 0.0027,0.00803 ± 0.0029
UCCUGCUACAGCUUGCAUAGUGAUUUAGUUA,0.0204 ± 0.0094,0.00369 ± 0.0028,0.00289 ± 0.0028
UCCUCCUCACAGCUUGCAUAGUAUUUAGUUA,0.369 ± 0.021,0.0102 ± 0.0027,0.191 ± 0.046
UCCUGCUACGGCUUGCAUAGUAUUUAGUUA,0.276 ± 0.021,0.00977 ± 0.0025,0.00972 ± 0.0027
UCCUGGAUGUCGUUUGCAUAGUAUUUAGUUA,0.13 ± 0.013,0.00976 ± 0.0036,0.0445 ± 0.013
UCCUGCUAGCAGCUUGCAUAGUAUUUAGUUA,0.259 ± 0.014,0.00955 ± 0.0024,0.0598 ± 0.016
UCCUGGAUCAGGUUGCAUAGUAUUUAGUAA,0.227 ± 0.016,0.00858 ± 0.0024,0.00537 ± 0.0021
UCCUGGAUCAGCUUGCAUAGUAUUUACGUUA,0.243 ± 0.027,0.00431 ± 0.0028,0.0133 ± 0.0044
UCCUCCUACAGCUUGCCAUAGUAUUUAGUUA,0.173 ± 0.026,0.00264 ± 0.0026,0.00595 ± 0.0024
UCCUCCUAGAGCAUGCAUAGUAUUUAGUUA,0.2 ± 0.019,0.00564 ± 0.0018,0.0163 ± 0.0058
UCCUGGUACAGCUUGCAUAGUAUUUAUGUUA,0.147 ± 0.036,0.0114 ± 0.0044,0.00329 ± 0.0024
UCCUGGUACGAGCUUGCAUAGUAUUUAGUUA,0.247 ± 0.045,0.0102 ± 0.0039,0.00873 ± 0.0027
UCCUGGUACAGCUUGGAUAGUAUAUAGUUA,0.316 ± 0.065,0.0066 ± 0.0032,0.00702 ± 0.0025
